Screens (PubChem BioAssay)
The full list was thinned out, with hits kept by preference.
KDM5B inh: Primary screen for KDM5B Histone Demethylases FDH-coupled qHTS. Potency, µM (titrated, usually from 57.7 µM), hits mostly inhibitors. Lysine-specific demethylase 5B (Homo sapiens), Q9UGL1. 220,000 compounds, 2.6% hits. KDM5B demethylase, FDH-coupled NADH fluorescence (FDH is formaldehyde dehydrogenase); active = well fitted inhibition curve with a large enough effect; note: 0% is about no effect; nearly all actives have a fitted effect of over 70% in size
Target sequence (Q9UGL1 whole entry, looked up): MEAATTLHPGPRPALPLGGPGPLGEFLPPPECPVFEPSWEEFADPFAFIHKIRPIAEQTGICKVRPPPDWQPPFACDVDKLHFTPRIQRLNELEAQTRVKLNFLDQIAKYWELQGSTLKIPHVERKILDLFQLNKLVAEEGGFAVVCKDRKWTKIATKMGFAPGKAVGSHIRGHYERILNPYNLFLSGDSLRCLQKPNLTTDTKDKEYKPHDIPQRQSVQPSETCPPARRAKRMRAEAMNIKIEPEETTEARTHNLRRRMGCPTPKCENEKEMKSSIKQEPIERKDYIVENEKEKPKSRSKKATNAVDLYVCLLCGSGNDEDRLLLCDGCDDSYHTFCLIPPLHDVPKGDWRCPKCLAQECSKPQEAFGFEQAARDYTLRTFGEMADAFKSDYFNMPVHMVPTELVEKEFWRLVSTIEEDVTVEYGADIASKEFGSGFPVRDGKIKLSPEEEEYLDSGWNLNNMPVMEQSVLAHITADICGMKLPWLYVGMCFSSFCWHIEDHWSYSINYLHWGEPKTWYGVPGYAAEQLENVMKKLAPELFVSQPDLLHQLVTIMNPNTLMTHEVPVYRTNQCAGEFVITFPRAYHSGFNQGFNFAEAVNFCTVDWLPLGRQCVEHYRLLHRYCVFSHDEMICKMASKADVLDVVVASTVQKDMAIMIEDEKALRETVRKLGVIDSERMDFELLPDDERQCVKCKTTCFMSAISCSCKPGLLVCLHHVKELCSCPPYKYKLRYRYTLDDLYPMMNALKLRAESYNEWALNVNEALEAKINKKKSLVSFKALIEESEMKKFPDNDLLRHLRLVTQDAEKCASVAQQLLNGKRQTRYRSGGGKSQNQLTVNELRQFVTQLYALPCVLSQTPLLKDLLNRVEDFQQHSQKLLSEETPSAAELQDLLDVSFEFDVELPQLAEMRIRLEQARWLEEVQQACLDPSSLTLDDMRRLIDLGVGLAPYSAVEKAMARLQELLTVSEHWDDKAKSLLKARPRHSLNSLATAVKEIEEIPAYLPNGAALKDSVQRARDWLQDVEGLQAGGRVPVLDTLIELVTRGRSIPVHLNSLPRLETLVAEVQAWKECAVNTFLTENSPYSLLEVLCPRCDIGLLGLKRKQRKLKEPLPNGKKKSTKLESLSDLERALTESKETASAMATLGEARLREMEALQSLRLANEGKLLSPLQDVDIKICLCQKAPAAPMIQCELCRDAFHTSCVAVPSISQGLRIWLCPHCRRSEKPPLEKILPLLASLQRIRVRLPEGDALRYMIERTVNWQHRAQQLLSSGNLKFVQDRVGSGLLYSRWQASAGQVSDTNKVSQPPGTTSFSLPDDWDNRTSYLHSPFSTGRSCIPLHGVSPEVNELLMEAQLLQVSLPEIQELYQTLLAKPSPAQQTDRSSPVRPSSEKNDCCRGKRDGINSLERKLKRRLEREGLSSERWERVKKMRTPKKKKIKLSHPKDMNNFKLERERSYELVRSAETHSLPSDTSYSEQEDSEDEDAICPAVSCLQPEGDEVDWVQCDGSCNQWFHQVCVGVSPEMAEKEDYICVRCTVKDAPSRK
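Inhibition is measured as reduced NADH fluorescence generation from FDH coupling to formaldehyde release. Truncated KDM5BΔAP at 200 nM final acts on H3K4me3 peptide (12.5 µM in substrate mix) in pH 7.5 HEPES buffer with Tween-20, 30 min, room temperature.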
The depositor's hits bear a star; i = inactive. Potency is the fitted concentration of half-maximal effect.

SMILES	KDM5B inh
Cc1ccccc1-c1nc(CNS(=O)(=O)c2ccc(Cl)cc2)c(C)o1	i
Fc1ccccc1-c1nnc([C@H]2CCN(C3CCOCC3)C2)o1	i
COc1cccc([S+](=O)([O-])N2CCC(c3nnc4n3C(C(=O)O)CC4)CC2)c1 (stereo not given)	79.4µM*
CN1CCN(S(=O)(=O)c2ccc(N3CCN(c4ccccc4Cl)CC3)nc2)CC1	i
CC(=O)c1ccc(S(=O)(=O)N2CCN(C(=O)c3cc(C)n(C(C)C)c3C)CC2)cc1	i
O=C(Cn1nc2c(cc1=O)CCCCC2)Nc1nc(-c2cccnc2)cs1	i
CCCc1noc(CSc2nc3sc(C)c(C)c3c(=O)n2CCOC)n1	i
COc1cccc(CN2CCC3(CC2)CN(c2ncccn2)CC3CO)n1 (stereo not given)	22.4µM*
O=C(C[C@@H]1CCNC[C@@H]1Cc1cc(-c2ccc(F)cc2)on1)NCc1ccc(F)cc1	i
NC(=O)c1ccccc1OCc1cccc(C(F)(F)F)c1	i
O=S(Cc1ccccc1)Cc1ccc(F)cc1 (stereo not given)	i
Cc1nn2c(c1-c1ccccc1C(N)=O)N(C(=O)c1ccccc1)CCC2	i
COc1ccc(-c2cc(N3CCC(NC(=O)C4COc5ccccc5O4)CC3)n[nH]2)cc1 (stereo not given)	i
COc1cccc(CNC(=O)N[C@@H]2CN(c3ncccn3)C[C@H]2CN(C)C)c1	28.2µM*
CNC(=O)Cc1ccc(-n2c(=O)c3ccccc3n(CC(=O)Nc3ccc(C)c(C)c3)c2=O)cc1	i
Cc1ccccc1CCNC(=O)c1ccc2c(c1)nc1n2CCOC1	i
NC(=O)c1ccc(COC(=O)c2cc(S(N)(=O)=O)ccc2Cl)cc1	i
Cc1cc(C[C@@H]2COC[C@@H]2NC(=O)CCc2ccc(=O)[nH]n2)on1	i
O=C(c1cn(C2CCCCC2)nn1)N1CCCC(C(=O)N2CCOCC2)C1 (stereo not given)	i
Cc1noc([C@@H]2CN(C(=O)c3ccc4[nH]ccc4c3)C[C@H]2CO)n1	i
CC(C)(C)NC(=O)c1ccccc1-c1ccccc1C(=O)NC(C)(C)C	i
CCOC(=O)Oc1ccc2c(=O)c(Oc3cccc(C)c3)c(C(F)(F)F)oc2c1	i
CCCOc1nc2ccccc2nc1N1CCC(C(=O)NCc2ccccc2C)CC1	i
NCCCN1C(=O)CC[C@H]2CN(C(=O)c3coc4ccccc34)CC[C@H]21	i
c1ccc(-c2noc(-c3cncnc3NCc3ccc4c(c3)OCO4)n2)cc1	12.6µM*
SMILES	KDM5B inh
O=C(NCc1ccc2c(c1)OCO2)N1CCN(S(=O)(=O)c2ccccc2F)CC1	i
CC1(c2ccccc2)C=C(c2ccccc2)Oc2ccccc21 (stereo not given)	i
Cc1nn2c(-c3ccco3)ccnc2c1-c1ccc(F)cc1	i
C[S+](=O)([O-])N1CC2(CCCN(Cc3ccccn3)C2)Cc2ccccc21 (stereo not given)	i
Cn1nc(C2CCNCC2)c2c(C(=O)NC3CC3)cc(C3CC3)nc21	89.1µM*
NC(=O)C1CCN(Cc2nc(-c3cccs3)no2)CC1	i
O=C(Nc1cccc(OC(F)(F)F)c1)C1(CCO)CCN(c2ncccn2)C1 (stereo not given)	25.1µM*
O=S(Cc1ccccc1)Cc1c(F)cccc1Cl (stereo not given)	i
[O-][n+]1cn(Cc2ccccc2)c2ccccc21	i
C1CCC(CN2CCn3c(nnc3C3CCCNC3)C2)CC1 (stereo not given)	25.1µM*
Cc1ccc(NC(=O)C2(CCO)CCN(c3ncccn3)C2)cc1 (stereo not given)	28.2µM*
CCNc1c(NC(=O)C(C)(C)C)c(=O)oc2ccccc12	i
O=C(COc1ccccc1)N1CCC(Cc2nc(-c3ccncc3)n[nH]2)CC1	i
Cc1ccc2nc(/N=C(\N)NC(=O)c3ccccc3)nc(C)c2c1	i
CCc1noc(C)c1C(=O)Nc1ccc(C(C)(C)C)cc1	i
CC(NCc1ccc(C#N)cc1)c1ccc(F)cc1F (stereo not given)	i
COc1ccc2[nH]c3c(c2c1)CCNC31CCN(C(=O)c2ocnc2C)CC1	i
CCOc1ccc2oc(C(=O)N3CCN(CC(=O)Nc4ccc(F)cc4)CC3)c(C)c2c1	i
Cc1cn2nnc(C(=O)N3CCC(C(=O)Nc4ccc(F)c(Cl)c4)CC3)c2c(=O)[nH]1	i
O=C(NCCc1ccc(Cl)cc1)c1nc(-c2ccc(Cl)nc2)c2ccccn12	50.1µM*
Cn1cccc1C(=O)N1CCc2nc3cc[nH]n3c(=O)c2C1	31.6µM*
O=C(NCc1ccncc1)c1nc2c(o1)CCN(CCCc1ccccc1)CC2	i
C=CCc1ccccc1OCCN(C)Cc1ncnn1CC	i
CN(C)CCCNC(=O)C(=O)Nc1ccc2cc[nH]c2c1	i
CCNC(=O)O[C@@H]1CO[C@H]2[C@@H]1OC[C@@H]2NS(=O)(=O)c1ccc2ccccc2c1	i
SMILES	KDM5B inh
CCOC(=O)CCNC(=O)NCCC1CCN(C(=O)Nc2cccc(Cl)c2)CC1	i
CNC(=O)N1C[C@@H](CN(C)C)[C@H](NC(=O)c2cccnc2)C1	i
Cc1cccc(N2CCN(c3ncncc3-c3nc(-c4ccccc4)no3)CC2)c1	22.4µM*
COc1ccccc1NC(=O)c1cc(-c2ccccn2)n[nH]1	i
O=C1Nc2ccc(-c3ccccc3F)cc2C(=O)N2C[C@H](O)C[C@@H]12	i
CC(NC(=O)Cn1c(=O)c2c(ncn2C)n(C)c1=O)c1ccc(Cl)c(Cl)c1 (stereo not given)	i
CC(C)c1nc(N2CCN(C(=O)C(=O)NCCCO)CC2)c(C#N)c2c1CCCC2	i
CN1C[C@@H](NC(=O)CC(C)(C)CC(=O)O)C[C@H]1c1nc(-c2ccccc2)no1	i
COc1ccc(-c2[nH]nc3ncc(-c4cn[nH]c4)nc23)c(C)c1	31.6µM*
O=C(CCc1ncc(-c2ccccc2F)o1)N1CCSCC1	i
CCOC(=O)C1=C(CN2CCN(C(=O)OC(C)(C)C)CC2)NC(=O)NC1c1cccc(OC)c1 (stereo not given)	i
Cc1ccnc(NC(=O)COc2ccc3c(=O)c(Oc4ccccc4)c(C)oc3c2)c1	i
O=C(COc1ccc(NC(=O)C2CC2)cn1)NCc1ccccc1F	i
Cc1cccc(NC(=O)CCn2cnnn2)c1	i
CN(Cc1ccc(-c2ccc(Cl)cc2)o1)C(=O)CNC(=O)c1ccccc1F	i
Cc1cn2nc(C(=O)NCc3cccc(Cl)c3)cc2c(N(C)Cc2ccccc2)n1	25.1µM*
O=C(c1cc(Cl)ccc1F)N1CCN(Cc2nnnn2C2CC2)CC1	i
CC(C)CNC(=O)c1ccc2c(c1)C1(CCN(C)C1)CN2CC1CC1 (stereo not given)	35.5µM*
O=S(=O)(Cc1ccc(Cl)cc1)c1nc2ccccc2nc1N1CCCCC1	i
CC(C)(C)c1nc2cc(NC(=O)CNC(=O)c3ccco3)ccc2o1	i
CCCc1noc(-c2ccn3c(CNC(=O)c4ccc(CC)cc4)nnc3c2)n1	25.1µM*
O=C(CN1CCN(Cc2ccccc2)CC1)Nc1ccc(Cl)cc1	i
O=C(CCNC(=O)C1CCCC1)NC1(c2ccccc2)CCC1	i
O=C1NCC2(CCCN(C(=O)c3cnc4c(O)cccn4c3=O)C2)O1 (stereo not given)	31.6µM*
Cc1ccc(-n2nnnc2CNC(=O)c2ccccc2F)cc1C	i
SMILES	KDM5B inh
O=C(/C=C/Nc1ccc(Cl)c(C(F)(F)F)c1)c1ccccc1	i
COc1cccc(N2C(=O)NC(=NC3CCCCC3)C23CCN(Cc2cccnc2)CC3)c1	i
CCN1CCN(c2ccccc2NC(=O)CCc2nc(-c3ccsc3)no2)CC1	i
O=C(NCc1ccccn1)C1CCCN(c2nc3ncccc3o2)C1 (stereo not given)	35.5µM*
CC(Sc1nc2cc(Cl)ccc2n1C)C(=O)NCc1ccc2c(c1)OCO2 (stereo not given)	i
Cc1ccc(C(O)Cn2ccn3nc(-c4ccc(F)cc4)cc3c2=O)cc1 (stereo not given)	14.1µM*
